Measured values published in PubChem BioAssay (EPA / NIEHS).
Calls of active or inactive are those of the source. How the source made its calls: active means hit-call score of the fitted dose curve at least 0.9, where 1 is the maximum; inactive means score below 0.9.

Legend:
Settings in all cases: primary human HUVEC with PBMC; actives raise or lower the signal
[1] = read-out: Monocyte Chemoattractant Protein-1 (MCP1), CCL2 (gene 6347); assay: BSK_LPS_MCP1: BioMAP Diversity Plus: LPS Assay for Monocyte Chemoattractant Protein-1 (MCP1) Biomarker Activity (AID 2283081);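 on AC50: secreted MCP-1 protein quantified by ELISA in culture supernatant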
Procedure, shortened: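 LPS-stimulated HUVEC/PBMC co-culture; chemical, 24 h; MCP-1 by ELISA; bidirectional fit vs DMSO; cytotoxicity via SRB (0.1% stain, 10% TCA fix, 560 nm) in parallel wells.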

[2] = BSK_LPS_PGE2: BioMAP Diversity Plus: LPS Assay for Prostaglandin E2 (PGE2) Biomarker Activity (AID 2283082);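 on AC50: secreted prostaglandin E2 measured by ELISA in LPS-stimulated co-culture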
Procedure, shortened: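 HUVEC plus PBMC co-culture stimulated with LPS; secreted PGE2 quantified by ELISA 24 h after chemical dosing. Activity fitted bidirectionally against DMSO as negative control and baseline; parallel SRB total-protein staining served as cytotoxicity check.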

[3] = read-out: Macrophage colony-stimulating factor (MCSF), CSF1 (gene 1435); assay: BSK_LPS_MCSF: BioMAP Diversity Plus: LPS Assay for Macrophage colony-stimulating factor (MCSF) Biomarker Activity (AID 2283083)
Procedure, shortened: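 Compound is added to a human vascular primary co-culture of umbilical vein endothelium and blood mononuclear cells. After 24 h, M-CSF is quantified by ELISA. Signal changes are fitted in both directions against DMSO.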

[4] = read-out: Tissue Factor, F3 (gene 2152); assay: BSK_LPS_TissueFactor: BioMAP Diversity Plus: LPS Assay for Tissue Factor Biomarker Activity (AID 2283084)
Procedure, shortened: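 In this co-culture system of umbilical vein endothelium with PBMC, stimulated with LPS, cell-surface CD142 is detected by ELISA at 24 h. Endpoint values derive from bidirectional fitting, DMSO serving as baseline.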

[5] = read-out: Tumor necrosis factor (Homo sapiens) (UniProt P01375); assay: BSK_LPS_TNFa: BioMAP Diversity Plus: LPS Assay for Tumour Necrosis Factor alpha (TNFa) Biomarker Activity (AID 2283085)
Procedure, shortened: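 Human umbilical vein endothelial cells co-cultured with PBMC were exposed to test chemical and TNFa measured by ELISA 24 h after dosing. Bidirectional curve fitting was done relative to DMSO as negative control and baseline.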

[6] = read-out: Vascular cell adhesion molecule 1 (VCAM1), VCAM1 (gene 7412); assay: BSK_LPS_VCAM1: BioMAP Diversity Plus: LPS Assay for Vascular cell adhesion molecule 1 (VCAM1) Biomarker Activity (AID 2283086)
Procedure, shortened: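 Human umbilical vein endothelial cells co-cultured with peripheral blood mononuclear cells under LPS stimulation were exposed to test chemical for 24 h. VCAM-1 levels were then measured by ELISA, with bidirectional curve fitting relative to DMSO as negative control and baseline.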

CD38, CD38 (gene 952) = assay: BSK_SAg_CD38: BioMAP Diversity Plus: SAg Assay for CD38 Biomarker Activity (AID 2283087)
Procedure, shortened: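 Fluorescence ELISA of cell-surface CD38 served as the read-out, with either increase or decrease fitted against DMSO controls. Cells were a human umbilical vein endothelium plus PBMC co-culture under SEB/TSST-1 stimulation, measured 24 h after dosing.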

CD40, CD40 (gene 958) = assay: BSK_SAg_CD40: BioMAP Diversity Plus: SAg Assay for CD40 Biomarker Activity (AID 2283088)
Procedure, shortened: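 Fluorescence ELISA read-out of CD40 from umbilical vein endothelium plus peripheral blood mononuclear cells, sampled 24 h after dosing. Values come from bidirectional curve fitting with DMSO as baseline.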

CD69, CD69 (gene 969) = assay: BSK_SAg_CD69: BioMAP Diversity Plus: SAg Assay for CD69 Biomarker Activity (AID 2283089);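 on AC50: cell surface CD69 protein quantified by ELISA with fluorescence detection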
Procedure, shortened: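 Primary human vascular co-culture (umbilical vein endothelium with peripheral blood mononuclear cells) exposed to test chemical for 24 h. CD69 levels quantified by fluorescence ELISA; DMSO served as negative control for bidirectional fitting.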

[7] = read-out: Monocyte Chemoattractant Protein-1 (MCP1), CCL2 (gene 6347); assay: BSK_SAg_MCP1: BioMAP Diversity Plus: SAg Assay for Monocyte Chemoattractant Protein-1 (MCP1) Biomarker Activity (AID 2283090)
Procedure, shortened: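 MCP-1 levels in the endothelial–PBMC SAg co-culture were quantified by ELISA at 24 h post-dosing; both increases and decreases versus DMSO scored. Cytotoxicity monitored by SRB total protein in parallel cultures.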

Measured: AC50

Sequence of Tumor necrosis factor (Homo sapiens) (P01375 whole entry, looked up): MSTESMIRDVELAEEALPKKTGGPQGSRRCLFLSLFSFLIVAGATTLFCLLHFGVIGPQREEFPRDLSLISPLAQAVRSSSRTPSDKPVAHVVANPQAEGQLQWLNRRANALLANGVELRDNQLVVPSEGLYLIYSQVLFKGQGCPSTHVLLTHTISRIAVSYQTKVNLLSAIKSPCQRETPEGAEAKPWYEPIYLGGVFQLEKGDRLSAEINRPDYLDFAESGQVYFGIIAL

CCCN(CC)CC1COC2(CCC(C(C)(C)C)CC2)O1 (configuration not stated)
active: CD38, CD38 (gene 952) 14.7 µM
inactive: all other assays above

CC1(C)CCC(=Cc2ccc(Cl)cc2)C1(O)Cn1cncn1 (configuration not stated)
inactive: all assays above

COC(=O)NC(=S)Nc1ccccc1NC(=S)NC(=O)OC
active: [3] 22.8 µM | CD38, CD38 (gene 952) 28.4 µM
inactive: all other assays above

CS(=O)(=O)c1ccc(C(=O)C2C(=O)CCCC2=O)c([N+](=O)[O-])c1
inactive: all assays above

CCOP(=O)(OCC)Oc1nc(Cl)c(Cl)cc1Cl
active: [5] 35.9 µM | [6] 16.7 µM | CD38, CD38 (gene 952) 29.6 µM | CD40, CD40 (gene 958) 20 µM | CD69, CD69 (gene 969) 23.1 µM | [7] 23.9 µM
inactive: [1] | [2] | [3] | [4]

CCOc1nc(F)cc2nc(S(=O)(=O)Nc3c(Cl)cccc3Cl)nn12
inactive: all assays above

O=C(O)c1c(Cl)ccc2cc(Cl)cnc12
inactive: all assays above

CC1(C)C(C(=O)OC(C#N)c2cccc(Oc3ccccc3)c2)C1(C)C (configuration not stated)
active: [2] 6.92 µM | [5] 5.68 µM | CD38, CD38 (gene 952) 12.1 µM | CD40, CD40 (gene 958) 14.1 µM | CD69, CD69 (gene 969) 12.2 µM
inactive: [1] | [3] | [4] | [6] | [7]

C=CCOC(=O)C(C)(C)OC(=O)c1cc(-n2c(=O)cc(C(F)(F)F)n(C)c2=O)ccc1Cl
active: [3] 13.9 µM | CD38, CD38 (gene 952) 10.8 µM | CD69, CD69 (gene 969) 6.29 µM
not listed: CD40, CD40 (gene 958)
inactive: all other assays above

O=C1C2CC=CCC2C(=O)N1SC(Cl)(Cl)Cl (configuration not stated)
active: [4] 31.4 µM | [5] 36.6 µM | [6] 14.3 µM | CD38, CD38 (gene 952) 30.5 µM
inactive: [1] | [2] | CD40, CD40 (gene 958) | CD69, CD69 (gene 969)

Cn1c(-c2ccccc2)cc(-c2ccccc2)[n+]1C
active: CD38, CD38 (gene 952) 2.68 µM | CD40, CD40 (gene 958) 7.51 µM | CD69, CD69 (gene 969) 2.99 µM | [7] 5.52 µM
inactive: all other assays above

COP(=O)(OC)O/C(C)=C/C(=O)N(C)C
active: [2] 17.3 µM
inactive: all other assays above

CCOC(=O)C(C)OC(=O)c1cc(Oc2ccc(C(F)(F)F)cc2Cl)ccc1[N+](=O)[O-] (configuration not stated)
active: [2] 2.12 µM | [5] 3.73 µM | CD38, CD38 (gene 952) 9.17 µM | CD40, CD40 (gene 958) 3.97 µM | CD69, CD69 (gene 969) 12.8 µM
inactive: all other assays above

COC(=O)NS(=O)(=O)c1ccc(N)cc1
inactive: all assays above

N#CN=C1SCCN1Cc1ccc(Cl)nc1
inactive: all assays above

COP(=S)(OC)SCn1nnc2ccccc2c1=O
inactive: [3] | CD38, CD38 (gene 952) | [7]
active: [1] 20 µM | [2] 13.8 µM | [4] 16.9 µM | [5] 5.58 µM | [6] 20 µM | CD40, CD40 (gene 958) 20 µM | CD69, CD69 (gene 969) 20 µM

COP(=S)(OC)Oc1ccc([N+](=O)[O-])c(C)c1
active: [1] 20 µM | [3] 20 µM | [6] 31.5 µM | CD40, CD40 (gene 958) 7.6 µM | CD69, CD69 (gene 969) 37 µM
inactive: all other assays above
